# Laboratory results reported in the supplement of paper PMC8728848.
# This excerpt belongs to a sample that is enriched for the strongest signals.
# How the values were obtained:
# Test in all cases: glycan array binding signal (z-score within array); higher = stronger binding
# Conditions in all cases: glycan notation: IUPAC condensed, linker removed
# [1] = target: Fuc(a1-2)Gal(b1-3)GalNAc(a1-3)[Fuc(a1-2)]Gal(b1-4)Glc
# In short: (§1)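 The binding signal is a Z-score computed within each array and averaged over linkers. Arrays of the same protein sequence at different concentrations or buffers were also averaged together. Data originate from 3228 arrays in the Consortium for Functional Glycomics database, kept only where the protein sequence was available.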
# [2] = target: Fuc(a1-2)Gal(b1-3)GalNAc(b1-3)Gal
# In short: as §1
# [3] = target: Fuc(a1-2)Gal(b1-4)GlcNAc
# In short: as §1
# [4] = target: Fuc(a1-2)Gal(b1-4)GlcNAc(b1-6)GalNAc
# In short: as §1
# [5] = target: Fuc(a1-2)[Gal(a1-3)]Gal(b1-3)GlcNAc(b1-3)GalNAc
# In short: as §1
# [6] = target: Fuc(a1-2)[GalNAc(a1-3)]Gal(b1-4)Glc
# In short: as §1
# [7] = target: Fuc(a1-2)[GalNAc(b1-3)]Gal
# In short: as §1
# [8] = target: Fuc(a1-3)[Gal(b1-4)]GlcNAc(b1-2)Man(a1-3)[Fuc(a1-3)[Gal(b1-4)]GlcNAc(b1-2)Man(a1-6)]Man(b1-4)GlcNAc(b1-4)GlcNAc
# In short: as §1
# [9] = target: Gal(a1-3)Gal(b1-3)GlcNAc(b1-3)GalNAc
# In short: as §1
# [10] = target: Gal(b1-3)GlcNAc(a1-6)Gal(b1-4)GlcNAc
# In short: as §1
# [11] = target: Gal(b1-3)GlcNAc(b1-3)Gal(b1-4)Glc
# In short: as §1
# [12] = target: Gal(b1-3)GlcNAc(b1-3)Gal(b1-4)GlcNAc(b1-6)[Gal(b1-3)GlcNAc(b1-3)]Gal(b1-4)Glc
# In short: as §1
# [13] = target: Gal(b1-3)GlcNAc(b1-6)[Gal(b1-3)]GalNAc
# In short: as §1
# [14] = target: Gal(b1-3)[GlcNAc(b1-6)]GalNAc
# In short: as §1
# [15] = target: Gal(b1-4)GlcNAc(b1-2)[Gal(b1-4)GlcNAc(b1-4)]Man(a1-3)[GlcNAc(b1-4)][Gal(b1-4)GlcNAc(b1-2)[Gal(b1-4)GlcNAc(b1-6)]Man(a1-6)]Man(b1-4)GlcNAc(b1-4)GlcNAc
# In short: as §1
# [16] = target: Gal(b1-4)GlcNAc(b1-2)[Gal(b1-4)GlcNAc(b1-6)]Man(a1-6)[Gal(b1-4)GlcNAc(b1-2)Man(a1-3)]Man(b1-4)GlcNAc(b1-4)[Fuc(a1-6)]GlcNAc
# In short: as §1
# [17] = target: Gal(b1-4)GlcNAc(b1-3)Gal(b1-3)GlcNAc
# In short: as §1
# [18] = target: Gal(b1-4)GlcNAc(b1-3)Gal(b1-4)Glc
# In short: as §1
# [19] = target: Gal(b1-4)GlcNAc(b1-3)Gal(b1-4)GlcNAc(b1-2)Man(a1-3)[Gal(b1-4)GlcNAc(b1-3)Gal(b1-4)GlcNAc(b1-2)Man(a1-6)]Man(b1-4)GlcNAc(b1-4)[Fuc(a1-6)]GlcNAc
# In short: as §1
# [20] = target: Gal(b1-4)GlcNAc(b1-3)Gal(b1-4)GlcNAc(b1-3)Gal(b1-4)GlcNAc(b1-2)Man(a1-3)[Gal(b1-4)GlcNAc(b1-3)Gal(b1-4)GlcNAc(b1-3)Gal(b1-4)GlcNAc(b1-2)Man(a1-6)]Man(b1-4)GlcNAc(b1-4)[Fuc(a1-6)]GlcNAc
# In short: as §1
# [21] = target: Gal(b1-4)GlcNAc(b1-3)Gal(b1-4)GlcNAc(b1-3)Gal(b1-4)GlcNAc(b1-3)Gal(b1-4)GlcNAc(b1-2)Man(a1-3)[Gal(b1-4)GlcNAc(b1-3)Gal(b1-4)GlcNAc(b1-3)Gal(b1-4)GlcNAc(b1-3)Gal(b1-4)GlcNAc(b1-2)Man(a1-6)]Man(b1-4)GlcNAc(b1-4)[Fuc(a1-6)]GlcNAc
# In short: as §1
# [22] = target: Gal(b1-4)GlcNAc(b1-3)Gal(b1-4)GlcNAc(b1-3)Gal(b1-4)GlcNAc(b1-3)Gal(b1-4)GlcNAc(b1-3)Gal(b1-4)GlcNAc(b1-2)Man(a1-3)[Gal(b1-4)GlcNAc(b1-3)Gal(b1-4)GlcNAc(b1-3)Gal(b1-4)GlcNAc(b1-3)Gal(b1-4)GlcNAc(b1-3)Gal(b1-4)GlcNAc(b1-2)Man(a1-6)]Man(b1-4)GlcNAc(b1-4)[Fuc(a1-6)]GlcNAc
# In short: as §1
# [23] = target: Gal(b1-4)GlcNAc(b1-3)Gal(b1-4)GlcNAc(b1-3)Gal(b1-4)GlcNAc(b1-3)Gal(b1-4)GlcNAc(b1-3)Gal(b1-4)GlcNAc(b1-3)Gal(b1-4)GlcNAc(b1-2)Man(a1-3)[Gal(b1-4)GlcNAc(b1-3)Gal(b1-4)GlcNAc(b1-3)Gal(b1-4)GlcNAc(b1-3)Gal(b1-4)GlcNAc(b1-3)Gal(b1-4)GlcNAc(b1-3)Gal(b1-4)GlcNAc(b1-2)Man(a1-6)]Man(b1-4)GlcNAc(b1-4)GlcNAc
# In short: as §1
# [24] = target: Gal(b1-4)GlcNAc(b1-3)Gal(b1-4)GlcNAc(b1-3)[Gal(b1-4)GlcNAc(b1-3)Gal(b1-4)GlcNAc(b1-6)]GalNAc
# In short: as §1
# [25] = target: Gal3S(b1-4)GlcNAc6S
# In short: as §1
# [26] = target: GalNAc(b1-4)GlcNAc(b1-2)Man
# In short: as §1
binder,measurement,setting,value
"LCA (Lens culinaris), P02870 (protein) MASLQTQMISFYLIFLSILLTTIFFFKVNSTETTSFSITKFSPDQKNLIFQGDGYTTKGKLTLTKAVKSTVGRALYSTPIHIWDRDTGNVANFVTSFTFVIDAPSSYNVADEFTFFIAPVDTKPQTGGGYLGVFNSKEYDKTSQTVAVEFDTFYNAAWDPSNKERHIGIDVNSIKSVNTKSWNLQNGERANVVIAFNAATNVLTVTLTYPNSLEEENVTSYTLNEVVPLKDVVPEWVRIGFSATTGAEFAAHEVHSWSFHSELGGTSSSKQAADA",glycan array binding signal (z-score),[1],-0.201
same,glycan array binding signal (z-score),[2],-0.218
same,glycan array binding signal (z-score),[3],-0.217
same,glycan array binding signal (z-score),[4],-0.218
same,glycan array binding signal (z-score),[5],-0.238
same,glycan array binding signal (z-score),[6],-0.232
same,glycan array binding signal (z-score),[7],-0.257
same,glycan array binding signal (z-score),[8],-0.237
same,glycan array binding signal (z-score),[9],-0.227
same,glycan array binding signal (z-score),[10],-0.211
same,glycan array binding signal (z-score),[11],-0.231
same,glycan array binding signal (z-score),[12],-0.238
same,glycan array binding signal (z-score),[13],-0.231
same,glycan array binding signal (z-score),[14],-0.238
same,glycan array binding signal (z-score),[15],-0.235
same,glycan array binding signal (z-score),[16],4.72
same,glycan array binding signal (z-score),[17],-0.225
same,glycan array binding signal (z-score),[18],-0.205
same,glycan array binding signal (z-score),[19],4.42
same,glycan array binding signal (z-score),[20],4.2
same,glycan array binding signal (z-score),[21],3.87
same,glycan array binding signal (z-score),[22],3.85
same,glycan array binding signal (z-score),[23],-0.192
same,glycan array binding signal (z-score),[24],0.058
same,glycan array binding signal (z-score),[25],-0.227
same,glycan array binding signal (z-score),[26],-0.199
